# This is a sample that favours compounds with a hit; in the whole collection about 19% have one here.
# HT1080 IDH1KD tx: kills HT-1080 cells with IDH1 knockdown; HT-1080 IDH1 knockdown viability, ATP luminescence, 48 h; Potency, µM (top dose mostly 46.1 µM), without a hit: at the highest dose activity, negative = toxicity, most hits filed as cytotoxic; 360,000 tested, 2% active; AID 686971;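 also: potency is read from the fitted curve at half-maximal effect; 0% = DMSO wells and -100% = cell-free medium wells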
#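 CellTiter-Glo luminescence after 48 h compound exposure at 37 degrees C of IDH1-knockdown HT-1080 cells in 5% FBS RPMI. %Activity scaled between DMSO wells and cell-free media wells, with curves fitted and assigned curve classes.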
# HT1080NT lethal: kills 2HG-producing HT-1080-NT fibrosarcoma cells; HT-1080-NT fibrosarcoma viability, CellTiter-Glo ATP luminescence, 48 h; Potency, µM (titrated, usually from 46.1 µM), inactives show top-dose activity, negative = less viability, most hits filed as cytotoxic; 360,000 tested, 1.6% active;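 also: NT is the 2HG producing partner of a matched IDH1 knockdown line; potency is read from the fitted curve at half-maximal effect; 0% = DMSO-treated cells and -100% = media-only wells without cells; nearly all actives have a fitted effect of over 55% in size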
#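 HT-1080-NT; 750 cells/well; 5% FBS RPMI; 48 h compound, 37 degrees C; CellTiter-Glo luminescence; curve fitting and curve-class assignment.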
# IL1B secr inh: inflammasome signaling inhibition, IL-1 beta readout | THP-1 LPS/ATP IL-1B secretion, AlphaLISA, 16 h; active compounds read low | activity change, % at 57.5 µM | 360,000 tested, 4.7% active; in the data active = activity change below about -50%; inconclusive = mostly about -30% to -49%
#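 Secreted IL-1B measured by AlphaLISA bead assay after 16 h compound exposure of THP-1 cells; compounds (final up to 57.5 uM) added 1 h before LPS (250 ng/mL) and ATP (1.25 mM) stimulation; lower signal means less secretion.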
# uPA generation: inhibitors of cell surface uPA generation; AID 540303; 330,000 tested, 0.31% active; cell surface uPA generation assay, qHTS; Potency, µM (series often up to 38.3 µM), for the others: at the highest dose activity change, negative = inhibition, usual class: inhibitors; active = well fitted inhibition curve with a large enough effect; inconclusive = small, poorly fitted or top-dose-only effect; inactive = no such curve, though single readings can be large or run the other way; tested in mouse RAW 264.7 cells; also: potency is read from the fitted curve at half-maximal effect; nearly all actives have a fitted effect of over 55% in size
# TDP1 cell noCPT: qHTS for Inhibitors of human tyrosyl-DNA phosphodiesterase 1 (TDP1): qHTS in cells in absence of CPT. DT40 Tdp1-/- hTDP1 cells, no CPT, ATP luminescence, 48 h. Potency, µM (doses to about 46.2 µM), for inactives: top-dose activity change, negative = growth inhibition, most hits filed as inhibitors. 420,000 tested, 15% active. AID 686978, 2013; also: potency is read from the fitted curve at half-maximal effect; nearly all actives have a fitted effect of over 55% in size
#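 A cellular qHTS used chicken DT40 cells lacking endogenous Tdp1 but carrying stably transfected human TDP1. Compounds were applied without camptothecin, and cell growth kinetics were judged by ATP-dependent luminescence after ≥48 hr.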
# DT40 TDP1 CPT: growth inhibition of DT40 Tdp1-/-;hTDP1 cells with camptothecin (screen for TDP1 inhibitors); 420,000 tested, 12% active; Potency, µM (doses to about 46.2 µM), without a hit: top-dose activity change, negative = growth inhibition, most hits filed as inhibitors; AID 686979; chicken DT40 Tdp1-/-;hTDP1 cells + 20 nM CPT, ATP luminescence, 48 h; also: potency is read from the fitted curve at half-maximal effect; nearly all actives have a fitted effect of over 55% in size
#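 Chicken DT40 Tdp1-/- cells stably complemented with human TDP1 were seeded at 400 cells/well in medium containing 20 nM camptothecin, exposed to pin-transferred compounds, and grown at 37 °C for at least 48 hr. Viability was read as ATP luminescence.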
# An asterisk follows results filed as active; ? = inconclusive; / = no result given. Unless noted, calls follow the shape of the dose curve; as a rule, active = well fitted curve in the direction sought with a large enough effect; inconclusive = small, poorly fitted or top-dose-only effect, or another doubt; inactive = no such curve, though single readings can be large; an effect the other way counts as inactive or inconclusive. Unless noted, % is scaled to controls: 0 for no effect and ±100 for the full control effect.
SMILES,HT1080 IDH1KD tx,HT1080NT lethal,IL1B secr inh,uPA generation,TDP1 cell noCPT,DT40 TDP1 CPT
O=C1C2C3CCCC3=C3CCCC3C2C(=O)N1c1ccc(F)cc1 (configuration not stated),-6.3%,-3.7%,16.0,14.7%,18.4µM*,?
COc1ccc(-c2coc3c(C(=O)NCc4ccc(C(F)(F)F)cc4)cccc23)c(C)c1,?,?,-6.5,/,-94.1%,?
CC(=O)c1ccc(NC(=O)/C(=C\c2cccs2)NC(=O)c2ccco2)cc1,-12.1%,-24.4%,0.0,3.6%,8.8%,-5.2%
CCC(=O)Oc1ccc2c(C)cc(=O)oc2c1C,16.3%,-1.0%,0.0,6.4%,6.51µM*,?
COCc1cc(CN2CCCC(C(=O)c3cccc(C(F)(F)F)c3)C2)ccc1OC (configuration not stated),9.5%,3.5%,-7.9,4.1%,?,?
Cc1c(C(C)C)c(=O)n(-c2ccc(S(=O)(=O)NC(C)C)cc2)n1C,-24.5%,4.8%,43.5,-0.1%,13µM*,?
C[C@@H]1CN([C@@H](C)CO)C(=O)CCCn2cc(nn2)CO[C@H]1CN(C)S(=O)(=O)c1ccc(Cl)cc1,-6.5%,12.3%,-13.4,/,-24.6%,-8.8%
FC(F)(F)c1ccccc1-c1ccc2ncnc(NC3CC3)c2c1,/,/,/,/,20.6µM*,23.1µM*
O=C(NNc1cc(Br)c(O)c(Br)c1)c1ccccc1,-12.8%,-8.0%,31.6,0.1%,18.4µM*,?
Cc1cccn2c(=O)c3cc(C(=O)NCCCOC(C)C)sc3nc12,-1.4%,10.6%,-12.7,-3.8%,20.6µM*,?
O=C(Nc1cccc(Oc2ccccc2)c1)C1Cc2c(-c3ccco3)ccnc2O1 (configuration not stated),-14.5%,-1.2%,?,/,?,?
COc1ccc([C@H]2N[C@]3(CCCN(Cc4ccc(C)cc4)C3=O)[C@H]3C(=O)N(Cc4ccccc4)C(=O)[C@@H]23)cc1,-12.1%,10.3%,-12.7,/,16.4µM*,?
COC(=O)c1ccc(C(=O)OC)c(NC(=O)c2cnn3c(C(F)F)cc(-c4ccc(C)cc4)nc23)c1,/,/,/,/,1.2%,-19.3%
Cc1ccccc1NS(=O)(=O)c1cc(C(=O)N2CCCC2)ccc1C,-11.4%,-8.7%,-7.4,1.8%,?,-8.2%
O=C(CN1CCN(Cc2ccc(F)cc2)C1=O)NCc1ccccc1,/,/,/,/,4.4%,-6.7%
COc1ccc(OC)c(NC(=O)c2cc3c(n(-c4ccc(Cl)cc4)c2=O)CC(C)(C)CC3=O)c1,/,/,/,/,-5.8%,?
Cc1cc(Cl)ccc1NC(=O)CCC(=O)N/N=C/c1cc([N+](=O)[O-])ccc1O,-22.1%,-18.1%,68.4,3.9%,8.2µM*,6.51µM*
O=C(CSc1nc(-c2ccccc2)cc(=O)[nH]1)N1CCc2ccccc21,?,-15.4%,8.8,12.4%,16.4µM*,20.6µM*
CC1CCCN(C(=O)COC(=O)c2ccc3[nH]c4c(c3c2)CCCC4)C1 (configuration not stated),-18.5%,-11.0%,-8.5,-0.1%,23.1µM*,?
O=S(=O)(NCCSc1ccccc1)c1cccs1,5.4%,-2.1%,-7.9,-2.9%,-2.8%,-3.7%
COc1ccc(S(=O)(=O)N2CC(C(=O)O)Oc3ccccc32)cc1 (configuration not stated),0.2%,9.1%,21.4,5.1%,-19.1%,-3.6%
CC(=O)Nc1c2c(nn1-c1ccccc1)CSC2,4.0%,11.0%,3.5,19.7%,0.7%,3.4%
COc1cc2c(=O)c(S(=O)(=O)c3ccccc3)cn(CC(=O)Nc3ccccc3C)c2cc1OC,/,/,/,/,0.5%,-5.1%
Cc1cccc(OC(=O)CSc2nnc(-c3cccs3)o2)c1C,/,/,/,/,-17.4%,6.6%
Cc1cc(SCC(=O)c2ccc(O)c(O)c2)n2nc(C)c(-c3ccccc3)c2n1,9.2µM*,8.2µM*,0.0,-11.0%,14.6µM*,18.4µM*
COc1cc(S(=O)(=O)O)c(C)cc1N=Nc1c(O)ccc2cc(S(=O)(=O)O)ccc12,/,/,/,/,?,-0.5%
